In PubChem BioAssay (EPA / NIEHS):
Records with an inconclusive call do not appear. Active and inactive are the calls of the source. The calls were made as follows, unless noted: active = hit-call score of the fitted dose curve at least 0.9, where 1 is the maximum; inactive = score below 0.9.

Columns and labels:
[1] = read-out: Monocyte Chemoattractant Protein-1 (MCP1), CCL2 (gene 6347); assay: BSK_SAg_MCP1: BioMAP Diversity Plus: SAg Assay for Monocyte Chemoattractant Protein-1 (MCP1) Biomarker Activity (AID 2283090); settings: primary human HUVEC with PBMC; actives raise or lower the signal
Procedure, shortened: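 MCP-1 levels in the endothelial–PBMC SAg co-culture were quantified by ELISA at 24 h post-dosing; both increases and decreases versus DMSO scored. Cytotoxicity monitored by SRB total protein in parallel cultures.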

[2] = read-out: E-selectin (Homo sapiens) (UniProt P16581); assay: BSK_SAg_Eselectin: BioMAP Diversity Plus: SAg Assay for Eselectin Biomarker Activity (AID 2283091); settings: primary human HUVEC with PBMC; actives raise or lower the signal
Procedure, shortened: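 E-selectin ELISA readout at 24 h post-dosing in human umbilical vein endothelial cell/PBMC co-culture; gain or loss of signal fitted relative to DMSO baseline.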

[3] = read-out: Monokine induced gamma interferon (MIG), CXCL9 (gene 4283); assay: BSK_SAg_MIG: BioMAP Diversity Plus: SAg Assay for Monokine induced gamma interferon (MIG) Biomarker Activity (AID 2283092); settings: primary human HUVEC with PBMC; actives raise or lower the signal
Procedure, shortened: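 Endothelial cells and PBMC were co-cultured, exposed to test chemicals, and sampled 24 h later. MIG was measured by ELISA, and responses were fitted in both directions relative to DMSO.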

[4] = BSK_SAg_PBMCCytotoxicity: PBMC Cytotoxicity Assessment in the BioMAP Diversity Plus: SAg Assay (AID 2283093); settings: primary human HUVEC with PBMC;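 also: PBMC viability measured as Alamar Blue reduction fluorescence at 546/580 nm; fitted both ways against DMSO so a hit may be loss or gain of signal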;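 as to AC50: PBMC superantigen activated with SEB plus TSST-1 one hour after compound addition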
Procedure, shortened: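 Compound added to 75,000 PBMC/well for 1 h; SEB and TSST-1 then added at 20 ng/mL final each; 90 h incubation; Alamar Blue 6 h; read 546/580 nm ex/em. Activity fitted bidirectionally relative to DMSO baseline.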

[5] = read-out: Interleukin-8 (IL8), CXCL8 (gene 3576); assay: BSK_SAg_IL8: BioMAP Diversity Plus: SAg Assay for Interleukin-8 (IL8) Biomarker Activity (AID 2283094); settings: primary human HUVEC with PBMC; actives raise or lower the signal
Procedure, shortened: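 In this co-culture of human umbilical vein endothelium with peripheral blood mononuclear cells, IL-8 is assayed by ELISA at 24 h. DMSO serves as baseline for bidirectional curve fitting.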

[6] = BSK_SAg_Proliferation: Cell Proliferation Assessment in the BioMAP Diversity Plus: SAg Assay (AID 2283095); settings: primary human HUVEC with PBMC;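 also: relative cell number as total protein by SRB absorbance in sub-confluent culture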
Procedure, shortened: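 Readout is SRB-stained protein (560 nm) in a primary human HUVEC and PBMC co-culture; sub-confluent cultures are read at 96 h. Activity is fitted bidirectionally using DMSO as baseline.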

[7] = BSK_SAg_SRB: Viability Assessment in the BioMAP Diversity Plus: SAg Assay (AID 2283096); settings: primary human HUVEC with PBMC;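 also: cells read one day after compound addition; hits may be either gain or loss of signal compared with DMSO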
Procedure, shortened: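 Total protein by sulforhodamine B staining, 24 h after dosing, in HUVEC–PBMC co-culture; DMSO-referenced bidirectional fitting.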

[8] = biological target: human CYP1A1, CYP1A1 (gene 1543) (UniProt P04798); assay: NVS_ADME_hCYP1A1: NovaScreen (NVS) CYP450-related Enzyme Activity (ADME) Assay for human CYP1A1 (AID 2283100; active = hit-call score of the fitted dose curve at least 0.9, where 1 is the maximum)
human CYP1A1, CYP1A1 (gene 1543), sequence (P04798 whole entry, looked up): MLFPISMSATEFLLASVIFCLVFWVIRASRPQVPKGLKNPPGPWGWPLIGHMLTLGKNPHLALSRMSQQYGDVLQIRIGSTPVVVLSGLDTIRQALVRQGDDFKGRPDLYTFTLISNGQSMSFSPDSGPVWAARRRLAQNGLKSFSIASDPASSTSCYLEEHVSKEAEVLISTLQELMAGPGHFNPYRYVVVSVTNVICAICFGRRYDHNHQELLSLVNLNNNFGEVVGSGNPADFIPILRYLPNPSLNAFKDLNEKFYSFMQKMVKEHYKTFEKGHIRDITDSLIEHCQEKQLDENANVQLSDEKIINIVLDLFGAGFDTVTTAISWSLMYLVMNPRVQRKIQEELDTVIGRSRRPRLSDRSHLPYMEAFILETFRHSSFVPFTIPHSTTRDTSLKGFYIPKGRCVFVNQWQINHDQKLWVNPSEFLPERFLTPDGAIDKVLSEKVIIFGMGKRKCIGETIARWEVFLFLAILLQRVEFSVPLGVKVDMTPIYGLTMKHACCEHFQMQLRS
Procedure, shortened: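 Read-out: fluorescence intensity from enzymatic turnover of substrate by recombinant CYP1A1, loss of signal indicating inhibition. Incubation 1 h post-dose. Primary single-point 10 uM in duplicate; actives rerun singly with top concentration 20 uM.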

[9] = biological target: human CYP19A1, CYP19A1 (gene 1588) (UniProt P11511); assay: NVS_ADME_hCYP19A1: NovaScreen (NVS) CYP450-related Enzyme Activity (ADME) Assay for human CYP19A1 (AID 2283098; active = hit-call score of the fitted dose curve at least 0.9, where 1 is the maximum)
human CYP19A1, CYP19A1 (gene 1588), sequence (P11511 whole entry, looked up): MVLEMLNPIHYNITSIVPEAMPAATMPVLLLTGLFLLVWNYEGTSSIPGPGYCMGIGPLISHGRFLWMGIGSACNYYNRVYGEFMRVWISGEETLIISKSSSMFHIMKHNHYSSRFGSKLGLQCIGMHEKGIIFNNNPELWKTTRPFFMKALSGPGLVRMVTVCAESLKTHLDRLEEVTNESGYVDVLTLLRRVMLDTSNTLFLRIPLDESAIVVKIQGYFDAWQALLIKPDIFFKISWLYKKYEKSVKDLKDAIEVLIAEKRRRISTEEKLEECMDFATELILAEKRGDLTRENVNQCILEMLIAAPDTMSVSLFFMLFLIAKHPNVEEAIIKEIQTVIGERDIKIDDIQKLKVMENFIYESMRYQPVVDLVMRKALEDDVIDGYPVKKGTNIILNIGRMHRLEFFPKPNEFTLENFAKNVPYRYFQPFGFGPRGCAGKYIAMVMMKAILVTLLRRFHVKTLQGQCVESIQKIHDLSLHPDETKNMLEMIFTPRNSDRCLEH
Procedure, shortened: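 Biochem, cell-free; recombinant enzyme + specific substrate; fluorescence intensity at 0.5 h post-dose; 10 uM duplicate primary, conc. series for actives; acetonitrile = negative control/baseline; positive and negative controls on every plate.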

[10] = biological target: human CYP2A6, CYP2A6 (gene 1548) (UniProt P11509); assay: NVS_ADME_hCYP2A6: NovaScreen (NVS) CYP450-related Enzyme Activity (ADME) Assay for human CYP2A6 (AID 2283099; active = hit-call score of the fitted dose curve at least 0.9, where 1 is the maximum)
human CYP2A6, CYP2A6 (gene 1548), sequence (P11509 whole entry, looked up): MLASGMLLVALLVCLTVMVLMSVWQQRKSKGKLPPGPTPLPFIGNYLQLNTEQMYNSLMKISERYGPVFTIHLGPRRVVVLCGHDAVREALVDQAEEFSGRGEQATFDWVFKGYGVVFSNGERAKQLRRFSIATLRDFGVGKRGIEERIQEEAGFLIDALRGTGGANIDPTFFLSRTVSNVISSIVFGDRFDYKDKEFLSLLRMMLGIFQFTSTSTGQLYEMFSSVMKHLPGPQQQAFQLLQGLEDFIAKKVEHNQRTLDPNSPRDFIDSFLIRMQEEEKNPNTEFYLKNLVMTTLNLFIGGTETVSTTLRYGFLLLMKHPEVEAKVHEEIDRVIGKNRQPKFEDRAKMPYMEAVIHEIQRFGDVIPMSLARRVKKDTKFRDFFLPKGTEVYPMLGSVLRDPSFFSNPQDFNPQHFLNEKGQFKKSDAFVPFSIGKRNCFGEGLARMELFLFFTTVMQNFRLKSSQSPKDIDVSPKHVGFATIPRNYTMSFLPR
Procedure: NVS_ADME_hCYP2A6 is a biochemical, single-readout assay that uses extracted gene-proteins from insect cells in a cell-free assay. Measurements were taken 0.5 hour after chemical dosing in a 96-well plate.NVS_ADME_hCYP2A6 is one of one assay component(s) measured or calculated from the NVS_ADME_hCYP2A6 assay. It is designed to make measurements of enzyme activity, a form of enzyme reporter, as detected with fluorescence intensity signals by Fluorescence technology.Data from the assay component NVS_ADME_hCYP2A6 was analyzed into 1 assay endpoint. This assay endpoint, NVS_ADME_hCYP2A6, was analyzed in the positive analysis fitting direction relative to Acetonitrile as the negative control and baseline of activity. Using a type of enzyme reporter, loss-of-signal activity can be used to understand changes in the enzymatic activity as they relate to the gene CYP2A6. Furthermore, this assay endpoint can be referred to as a primary readout, because this assay has produced multiple assay endpoints where this one serves a enzymatic activity function. To generalize the intended target to other relatable targets, this assay endpoint is annotated to the cyp intended target family, where the subfamily is xenobiotic metabolism. […]

Measured: AC50

E-selectin (Homo sapiens), sequence (P16581 whole entry, looked up): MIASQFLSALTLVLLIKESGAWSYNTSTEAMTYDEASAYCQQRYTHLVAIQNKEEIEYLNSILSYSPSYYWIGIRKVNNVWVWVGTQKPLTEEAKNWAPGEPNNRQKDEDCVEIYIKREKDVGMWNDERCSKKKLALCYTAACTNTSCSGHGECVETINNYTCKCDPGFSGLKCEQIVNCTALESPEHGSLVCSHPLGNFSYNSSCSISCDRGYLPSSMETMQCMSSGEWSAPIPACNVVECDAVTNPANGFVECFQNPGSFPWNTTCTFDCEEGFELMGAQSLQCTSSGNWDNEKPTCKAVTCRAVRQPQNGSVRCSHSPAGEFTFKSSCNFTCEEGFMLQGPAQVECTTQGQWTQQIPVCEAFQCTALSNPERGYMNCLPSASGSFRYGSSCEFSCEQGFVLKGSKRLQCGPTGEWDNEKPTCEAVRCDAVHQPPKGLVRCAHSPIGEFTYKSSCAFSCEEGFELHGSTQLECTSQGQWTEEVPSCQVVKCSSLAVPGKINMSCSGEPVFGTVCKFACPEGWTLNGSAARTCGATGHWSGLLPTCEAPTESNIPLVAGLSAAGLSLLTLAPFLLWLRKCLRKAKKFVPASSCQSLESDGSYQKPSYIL

CCOC(N)=O
not listed: [8] | [9] | [10]
inactive: all other assays above

OCCC(F)(F)C(F)(F)C(F)(F)C(F)(F)F
not listed: [8] | [9] | [10]
inactive: all other assays above

CCCc1ccccc1
not listed: [8] | [9] | [10]
inactive: all other assays above

FC(F)C(F)(F)COCC1CO1 (configuration not stated)
not listed: [8] | [9] | [10]
inactive: all other assays above

c1ccc2ncccc2c1
not listed: [8] | [9] | [10]
inactive: all other assays above

O=C(O)c1ccc2c(c1)nc(C(=O)NC1CCN(C3CC3)CC1)n2Cc1cc(-c2ccc(Cl)s2)on1
not listed: [8] | [9] | [10]
inactive: all other assays above

CCCCOC(=O)c1ccccc1
not listed: [8] | [9] | [10]
inactive: all other assays above

OCc1ccccc1
not listed: [8] | [9] | [10]
inactive: all other assays above

CCCOc1ccc(S(=O)(=O)N2CCN(CC)CC2)cc1-c1nc2c(CC)n(Cc3ccccn3)nc2c(=O)[nH]1
not listed: [8] | [9] | [10]
inactive: all other assays above

CC(C)CC(C)O (configuration not stated)
not listed: [8] | [9] | [10]
inactive: all other assays above

C[C@@H](Oc1ccc(CNC(=O)c2cccnc2Oc2ccc3c(c2)OCO3)c(F)c1)C(=O)O
not listed: [8] | [9] | [10]
inactive: all other assays above

NCC(F)(F)C(F)(F)C(F)(F)C(F)(F)F
not listed: [8] | [9] | [10]
inactive: all other assays above

NC(=O)N1c2ccccc2C=Cc2ccccc21
not listed: [8] | [9] | [10]
inactive: all other assays above

OC(O)(C(F)C(O)(O)C(F)(F)F)C(F)(F)F
active: [6] 30 µM
not listed: [8] | [9] | [10]
inactive: all other assays above

OCCOCCOCCO
not listed: [8] | [9] | [10]
inactive: all other assays above

NC(N)=O
not listed: [8] | [9] | [10]
inactive: all other assays above

OCc1c[nH]c2ccccc12
active: [5] 0.0481 µM | [6] 31.1 µM
inactive: [1] | [2] | [3] | [4] | [7]

C=CCc1cc(S(=O)(=O)c2ccc(O)c(CC=C)c2)ccc1O
active: [1] 15.1 µM | [2] 13.8 µM | [3] 34.8 µM | [4] 36.8 µM | [5] 11.4 µM | [6] 17.1 µM | [7] 19.2 µM | [8] 2.32 µM

OC(Cn1cncn1)(Cn1cncn1)c1ccc(F)cc1F
not listed: [8] | [9] | [10]
inactive: all other assays above

Nc1ccn([C@@H]2O[C@H](CO)[C@@H](O)[C@@H]2O)c(=O)n1
inactive: [1] | [3] | [5]
active: [2] 8.71 µM | [4] 12 µM | [6] 14.1 µM | [7] 20 µM

O=S(=O)(O)CCC(F)(F)C(F)(F)C(F)(F)C(F)(F)C(F)(F)C(F)(F)F
not listed: [8] | [9] | [10]
inactive: all other assays above

COS(C)(=O)=O
not listed: [8] | [9] | [10]
inactive: all other assays above

Cc1cccc(O)c1C
not listed: [8] | [9] | [10]
inactive: all other assays above

CC(=O)c1ccccc1
not listed: [8] | [9] | [10]
inactive: all other assays above

Cn1c(=O)c2[nH]cnc2n(C)c1=O
not listed: [8] | [9] | [10]
inactive: all other assays above

CCCCCCCC/C=C\CCCCCCCC(=O)OC[C@@H](O)[C@H]1OC[C@H](O)[C@H]1O
not listed: [8] | [9] | [10]
inactive: all other assays above

COc1cc(C(C)C)c2c(c1)S(=O)(=O)N(COc1cc(=O)n3cccc(OCCN4CCCCC4)c3n1)C2=O
inactive: [3] | [4] | [7]
active: [1] 5 µM | [2] 5 µM | [6] 7.69 µM

NC(=O)N(O)[C@@H]1COc2cc(OCc3ccccc3)ccc21
not listed: [8] | [9] | [10]
inactive: all other assays above

O=C(O)c1cccc(C[C@@H]2COc3ccc(OCc4nc5cc(F)ccc5s4)cc3[C@@H]2O)c1
not listed: [8] | [9] | [10]
inactive: all other assays above

CNC(C)=O
not listed: [8] | [9] | [10]
inactive: all other assays above

CCN(CC)C(=S)SSC(=S)N(CC)CC
active: [1] 28.4 µM | [2] 32.6 µM | [3] 36.3 µM | [4] 20 µM | [5] 32.5 µM | [6] 6.07 µM | [7] 30.8 µM
inactive: [9]

O=S1(=O)CCCO1
not listed: [8] | [9] | [10]
inactive: all other assays above

c1ccc(C(O[C@@H]2CCCN(CCc3ccc4c(c3)OCO4)C2)c2ccccc2)cc1
active: [1] 26.5 µM | [2] 27.6 µM | [3] 30.9 µM | [4] 28.4 µM | [5] 14.1 µM | [6] 16.3 µM | [7] 24.3 µM | [8] 4.89 µM
inactive: [10]

NNC(=O)c1ccncc1
active: [4] 5.14 µM
not listed: [8] | [9] | [10]
inactive: all other assays above

CCCC(CCC)C(=O)O
not listed: [8] | [10]
inactive: all other assays above

Cc1nc(-c2ccccn2)ncc1C(=O)Nn1cc(C)c2cc(F)ccc21
active: [6] 20 µM
not listed: [8] | [9] | [10]
inactive: all other assays above

CC(C)CCCCCCOC(=O)C1CCCCC1C(=O)OCCCCCCC(C)C (configuration not stated)
active: [4] 3.51 µM
not listed: [8] | [9] | [10]
inactive: all other assays above

NC(=O)NN=Cc1ccc([N+](=O)[O-])o1
active: [6] 20 µM
not listed: [8]
inactive: all other assays above

CCCCCCCC1CCC(=O)O1 (configuration not stated)
inactive: [1] | [2] | [3] | [5] | [6] | [7]

CCCCN1C(=O)[C@@H]([C@H](O)C2CCCCC2)NC(=O)C12CCN(Cc1ccc(Oc3ccc(C(=O)O)cc3)cc1)CC2
not listed: [8] | [9] | [10]
inactive: all other assays above

O=C(Cl)C(F)(F)C(F)(F)C(F)(F)C(=O)Cl
not listed: [8] | [9] | [10]
inactive: all other assays above
